High-throughput results as filed in PubChem.
Sampled rows, rich in hits. Any-hit rate of the full collection: about 3.5%.
Anthrax LF inh2: anthrax lethal factor protease inhibition. P15917. multiplex microsphere protease cleavage assay, LF. inhibition, % at 10 µM. 0.12% of 360,000 active. AID 588501
Target sequence (P15917 whole entry, looked up): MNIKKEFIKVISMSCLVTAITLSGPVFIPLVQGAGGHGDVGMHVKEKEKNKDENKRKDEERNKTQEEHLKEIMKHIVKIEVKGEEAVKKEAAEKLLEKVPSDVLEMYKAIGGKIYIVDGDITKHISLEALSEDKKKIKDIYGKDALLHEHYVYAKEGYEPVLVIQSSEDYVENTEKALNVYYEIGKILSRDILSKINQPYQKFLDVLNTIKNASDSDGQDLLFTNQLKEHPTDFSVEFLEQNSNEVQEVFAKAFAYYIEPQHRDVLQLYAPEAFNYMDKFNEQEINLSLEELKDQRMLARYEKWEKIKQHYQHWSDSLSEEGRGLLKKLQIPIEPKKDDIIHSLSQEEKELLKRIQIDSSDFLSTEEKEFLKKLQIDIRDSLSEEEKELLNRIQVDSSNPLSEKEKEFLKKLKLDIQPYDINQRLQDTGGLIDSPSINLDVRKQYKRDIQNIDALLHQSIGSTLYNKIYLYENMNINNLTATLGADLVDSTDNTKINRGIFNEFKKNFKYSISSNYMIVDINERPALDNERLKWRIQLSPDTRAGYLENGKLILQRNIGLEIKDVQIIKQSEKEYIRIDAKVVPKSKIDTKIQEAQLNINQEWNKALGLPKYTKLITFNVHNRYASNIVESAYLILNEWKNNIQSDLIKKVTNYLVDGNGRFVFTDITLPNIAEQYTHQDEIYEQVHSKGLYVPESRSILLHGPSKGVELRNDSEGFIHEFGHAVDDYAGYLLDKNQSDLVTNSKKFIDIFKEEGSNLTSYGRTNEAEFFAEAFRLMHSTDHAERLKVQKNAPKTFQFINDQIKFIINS
BoNT-F LC inh: BoNT F light chain protease inhibition. inhibition, % at 10 µM. 0.22% of 360,000 active. Multiplex microsphere protease cleavage assay, flow cytometry. AID 588497; in the data active = inhibition above about 35%, passing the limit was not always enough; inconclusive = no clear call, values can overlap the other calls
BoNT A protease: blocks Botulinum neurotoxin A light chain protease | 0.17% of 360,000 active | inhibition, % at 10 µM | multiplex microsphere protease substrate cleavage, flow cytometry
Bead autofluor: flagged as autofluorescent in microsphere protease counterscreen | compound autofluorescence counterscreen, microsphere flow cytometry; active compounds read high | fluorescence intensity (concentration not given with the values) | 3.1% of 360,000 active | AID 624483; in the data active = fluorescence intensity above about 16000; inconclusive = no clear call, values can overlap the other calls
Each line names hits and unclear results; the compound was inactive in the other large screens. Rule as the data show it, unless noted: active = inhibition above about 30%; inconclusive = no clear call, values can overlap the other calls; inactive = below that.

O=C(COC(=O)CNC(=O)c1ccc(Cl)cc1Cl)NCc1ccco1	none
CCCCN(C)C(=O)c1oc2ccc(S(=O)(=O)N3CCCCCC3)cc2c1C	Bead autofluor 23104
Cc1ccc(-c2nc3ccsc3c(=O)[nH]2)cc1	none
CC1Oc2ccccc2N(CC(=O)c2ccccc2)C1=O (stereo not drawn)	none
Cc1cc(C(=O)CSc2nnc(-c3ccc(Cl)cc3)n2C)c(C)n1CC1CCCO1 (stereo not drawn)	Bead autofluor 22941
O=C(c1ccc(F)cc1)c1cc2ccccc2o1	Bead autofluor 24066
CC(C)CNC(=O)C1CCCN(C(=O)NCc2ccccc2)C1 (stereo not drawn)	none
CCOC(=O)c1c(C)[nH]c(C)c1C(=O)CSc1ncccn1	Bead autofluor 21577
CC(C)NC(=O)c1cccc(Cn2cc(Cl)cn2)c1	Bead autofluor 22543
COCCOc1ccc(C(F)(F)F)cc1NC(=O)c1ccccc1	none
CCCCn1c(N)c(N(CC(C)C)C(=O)c2ccc(S(=O)(=O)N3CCCCC3)cc2)c(=O)[nH]c1=O	Bead autofluor inconclusive
O=C(CSc1nnc(-c2ccccc2)n1CC1CCCO1)N1CCCC1 (stereo not drawn)	none
N#Cc1c(N)nc2c(c1-c1cccnc1)CCCCC2	BoNT A protease inconclusive, Bead autofluor 21866
Cc1ccc(S(=O)(=O)NCC(=O)OC(C(=O)c2ccccc2)c2ccccc2)cc1 (stereo not drawn)	none
C(=N\Nc1nc(N2CCOCC2)nc(N2CCOCC2)n1)/c1cccnc1	Bead autofluor 22356
O=C1NC[C@H](c2ccccc2)N(CCc2cccc3ccccc23)C1=O	none
O=C(Nc1ccccc1)NC1(C(=O)NCc2ccc3c(c2)OCO3)CCCCC1	Bead autofluor 22677
CSCCC(NC(=O)c1ccco1)C(=O)OCC(=O)N1c2ccccc2NC(=O)C1(C)C (stereo not drawn)	none
FC(F)(F)c1cc(-c2ccco2)nc(N2CCN(c3ccccc3)CC2)n1	Bead autofluor 25233
COC(=O)c1ccc(Nc2nc(C)nc3c2nnn3Cc2ccccc2)cc1	none
O=C(O)CC1S/C(=N/N=C/c2ccc(-c3ccccc3[N+](=O)[O-])o2)NC1=O (stereo not drawn)	Bead autofluor 23815
O=C(N/N=C/c1ccc(Cl)cc1Cl)c1cccc(F)c1	Bead autofluor 22364
CC(C)(C)NC(=O)c1ccc2c(c1)N(CC(=O)N1CCCC1)C(=O)C(C)(C)O2	none
COc1ccccc1S(=O)(=O)Cc1ccc(C(=O)N2CCN(c3cccc(Cl)c3)CC2)o1	none
CC(=C/c1ccco1)/C=N/NC(=O)Cc1cccn1C	none
CCN(CC)C(=O)CSc1nnc(-c2ccco2)n1N	Bead autofluor 17289
COc1ccc2c(c1)SCC(=O)N2C	Bead autofluor 21232
O=C(Nc1ccc(F)cc1)N1CCC(c2nc3c(nnn3Cc3cccc(Cl)c3)c(=O)[nH]2)CC1	Bead autofluor 25569
C1CCCN(CCCCN2CCCCCC2)CC1	Bead autofluor 21776
CCCCNC1c2ccccc2C(=O)N1Cc1ccccc1 (stereo not drawn)	none
CC1(C(=O)NS(=O)(=O)Cc2ccccc2)CCN1C(=O)Cc1cc(F)ccc1F (stereo not drawn)	none
CC(=O)c1cccc(S(=O)(=O)N2CCCC(c3nc(-c4ccc(C)o4)no3)C2)c1 (stereo not drawn)	BoNT A protease inconclusive, Bead autofluor 17085
O=C(Nc1ccn(Cc2ccccc2F)n1)c1ccc(COc2ccc(Br)cc2)cc1	BoNT A protease inconclusive, Bead autofluor 24596
CC(C)(C)c1ccc(S(=O)(=O)N2CC(=O)Nc3ccccc32)cc1	Bead autofluor 23729
Nc1ncnc(Nc2cc(C(F)(F)F)cc(C(F)(F)F)c2)n1	none
Cn1c(C(=O)N2CCN(c3nc4ccccc4s3)CC2)cc2sccc21	Bead autofluor 19151
CCCC(=O)N1CCN(c2nc3ccccc3s2)CC1	none
Cc1ccc(-n2c([S-])c(C(=O)Nc3ccc(OC(F)F)cc3)[n+]3ccc(C(=O)NCCO)cc23)cc1C	BoNT A protease 50.9
COC(=O)c1cn(C)c2ccc(S(=O)(=O)N3CCCC3)cc2c1=O	Bead autofluor 20045
c1coc(CNc2c3c(nc4ncnn24)CCC3)c1	Bead autofluor 20732
CCN(CC)c1ccc(/C=N/NC(=O)c2ccc([N+](=O)[O-])cc2)cc1	none
CC(=O)NCCOc1nc(N(C)C)nc(N2CCCCC2)n1	none
O=C(NC(=S)NCCN1CCOCC1)c1ccc(Cl)cc1Cl	none
O=C(CNC(=O)c1cccc(Br)c1)NCCc1nc2ccccc2[nH]1	none
Cc1nc(Cl)c(C#N)cc1-c1ccccc1	Bead autofluor 19692
Cc1cc(Oc2ccc(=O)n(C)n2)nc(SCc2ccccc2)n1	none
O=C(CN1CCc2ccccc2C1)Nc1ccccc1N1CCCCCC1	Bead autofluor 23403
Cc1ccc(-c2cc(C(=O)N3N=C(C(F)F)CC3(O)C(F)F)c3ccccc3n2)cc1C (stereo not drawn)	none
O=C(Cc1ccccc1)N1CCCC(c2nc(-c3ccc(S(=O)(=O)N4CCCC4)cc3)no2)C1 (stereo not drawn)	none
CC1CCc2cccc3c2N1c1cc(C#N)c(C#N)cc1O3 (stereo not drawn)	Bead autofluor 23863
Cc1csc(NC(=O)[C@@H]2CCCN2C(=O)c2cccs2)n1	none
CCOc1ccc(NC(=O)CNC(=O)c2nn(-c3ccc(OC)c(OC)c3)c(=O)c3ccccc23)cc1	none
O=C(O)c1cn(-c2ccccc2)nc1-c1cccnc1	Bead autofluor 20326
COc1ccc(-c2ccc(C3C(C#N)=C(N)Oc4n[nH]c(C)c43)o2)cc1 (stereo not drawn)	BoNT A protease inconclusive, Bead autofluor 21391
COc1ccc(C(=O)NN)cc1COc1ccc(Br)cc1	Bead autofluor 19591
COc1ccc(NC(=O)C2CCN(C(=O)NCc3ccccc3)CC2)cc1	Bead autofluor 16148
COc1ccc(Cn2nnnc2C(c2cc3ccc(OC)cc3[nH]c2=O)N2CCC(C)CC2)cc1 (stereo not drawn)	Bead autofluor 31718
Cc1ccc2nc(SCc3ccc([N+](=O)[O-])cc3)nc(C)c2c1	BoNT A protease inconclusive, Bead autofluor 23313
COc1ccc(N(CC(O)CN2CCCCC2)S(=O)(=O)c2ccc(C)cc2)cc1 (stereo not drawn)	BoNT A protease inconclusive, Bead autofluor 20804
CSc1ccc(/C=N/n2c(C)nnc2C)cc1	none
Cc1nn(-c2ccccc2)c(C)c1/C=N/NC(=O)c1cc(-c2ccc(Cl)s2)[nH]n1	Bead autofluor 17595
CC(C)CCN1C(N(C)C)=NC[C@@H]1C	none
CCOC(=O)Cc1cnc(NC(=O)CSc2nc3ncnc(N)c3[nH]2)s1	none
C=CCN1C(=O)C(C)(C)Nc2ccccc21	BoNT A protease inconclusive, Bead autofluor 20000
CC(=O)c1ccc(OC(=O)C(CCS(C)(=O)=O)N2C(=O)c3ccccc3C2=O)cc1 (stereo not drawn)	Bead autofluor 21318
Cn1ncc(N=Cc2c(O)ccc3ccccc23)c1C(=O)Nc1cccc(Cl)c1	none
Cc1[nH]c(=O)c(C#N)c2c1CSC(C)(C)C2	none
Cc1nc2cc3ccccc3cc2n1C	none
CCC(Sc1nc(C)cc(C)n1)C(=O)NC1=NN=C(c2ccc(C)cc2)CS1 (stereo not drawn)	none
Cc1ccc(NC(=O)N2CCN(c3ccccn3)CC2)cc1	Bead autofluor 22825
CCOC(=O)N1CCN(C(=O)c2nn(C)c3c2CSc2ccccc2-3)CC1	none
O=c1c2ccccc2nc(SCc2cc(F)cc3c2OCOC3)n1Cc1ccco1	Bead autofluor 24180
